Among the data in PubChem BioAssay (NCI) are growth values, retold here.

Common to all, as to assay: NCI-60 one-dose screen, 48 h (100 = growth as untreated, 0 = no growth, -100 = all killed)
One experiment concerns HCT-15 colon. Conditions: 10 µM unless noted.
A further experiment relates to HT29 colon. The following applies: 10 µM unless noted.
The next experiment has as its system SNB-19 CNS. The following applies: 10 µM unless noted.
Another experiment relates to U251 CNS. Conditions: 10 µM unless noted.
The test system of the next experiment is PC-3 prostate. Conditions: 10 µM unless noted.
The next experiment has as its system SK-MEL-5 melanoma. Conditions: 10 µM unless noted.
In another experiment the test system is UACC-62 melanoma. Conditions: 10 µM unless noted.
Another experiment relates to LOX IMVI melanoma. Conditions: 10 µM unless noted.
A further experiment deals with SK-MEL-28 melanoma. Conditions: 10 µM unless noted.
The test system of a further experiment is SK-MEL-2 melanoma. Conditions: 10 µM unless noted.
Another experiment relates to EKVX NSCLC. Conditions: 10 µM unless noted.
A further experiment deals with SN12C renal. The following applies: 10 µM unless noted.
A further experiment deals with UO-31 renal. Conditions: 10 µM unless noted.
For another experiment, the system named is TK-10 renal. The following applies: 10 µM unless noted.
The subject of a further experiment is ACHN renal. The following applies: 10 µM unless noted.
For a further experiment, the system named is CAKI-1 renal. The following applies: 10 µM.
The next experiment relates to A498 renal. The following applies: 10 µM unless noted.
A further experiment has as its system CCRF-CEM leukemia. Conditions: 10 µM unless noted.
For another experiment, the system named is MOLT-4 leukemia. The following applies: 10 µM unless noted.

Structures are written as SMILES. About 83,000 compounds went through this panel and 20% of them were active in at least one assay; those are over-represented in the sample as a whole.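 Growth was measured after 48 h exposure to one concentration of compound in 96-well plates. Values under 10 count as active.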 A number with no mark means an inactive call. Active and inactive are the calls of the source.

Turning to `N#Cc1c(-c2cccs2)cc(-c2cnccn2)nc1SCC(=O)NNC(=S)Nc1ccc(F)cc1`, the growth with HCT-15 colon is 102%; in the experiment with HT29 colon it was 116%; in the experiment on SNB-19 CNS, 94.7%; with U251 CNS, 101%; in the experiment on PC-3 prostate, 99.3%; with SK-MEL-5 melanoma, 89.5%. Also, the growth in the experiment with UACC-62 melanoma was 87.8%; in the experiment on LOX IMVI melanoma, 72.1%; with SK-MEL-28 melanoma, 114%; in the experiment with SK-MEL-2 melanoma, 123%; in the experiment with EKVX NSCLC, 103%; in the experiment with SN12C renal, 100%. Also, the growth in the experiment on UO-31 renal is 79%; in the experiment with TK-10 renal it was 108%; in the experiment on ACHN renal, 104%; in the experiment on CAKI-1 renal, 99.1%; in the experiment on A498 renal, 118%; in the experiment on CCRF-CEM leukemia, 93.6%. Further, the growth in the experiment on MOLT-4 leukemia was 94.9%.
Take `COc1cc(/C=N/n2cnc3oc(-c4ccccc4)cc3c2=N)cc(CN2CCCCC2)c1O`: the growth was -79.8% (active) in the experiment with HCT-15 colon; -14.1% (active) with HT29 colon; -41.3% (active) in the experiment on SNB-19 CNS; -66.5% (active) in the experiment with U251 CNS; -31% (active) in the experiment with PC-3 prostate; -89.7% (active) in the experiment with SK-MEL-5 melanoma. Also, the growth was -74.8% (active) in the experiment on UACC-62 melanoma; -86.6% (active) in the experiment with LOX IMVI melanoma; -85.8% (active) in the experiment on SK-MEL-28 melanoma; -38.5% (active) in the experiment with SK-MEL-2 melanoma; -22.7% (active) in the experiment on EKVX NSCLC; -78.8% (active) in the experiment with SN12C renal. Further, the growth in the experiment with UO-31 renal is -91.6% (active); in the experiment on TK-10 renal, -82.5% (active); with ACHN renal, -97.7% (active); in the experiment on CAKI-1 renal, -94.2% (active); in the experiment with A498 renal, 15%; with CCRF-CEM leukemia, -6.9% (active). The growth with MOLT-4 leukemia is 2% (active).
For `O=C(CSc1ccc(-c2nc3ccccc3[nH]2)cn1)N1CCN(c2ccccc2F)CC1`, the growth is 72.4% in the experiment with HCT-15 colon; 94.1% in the experiment on HT29 colon; 89.8% in the experiment with SNB-19 CNS; 90.5% in the experiment on U251 CNS; 57.7% in the experiment on PC-3 prostate; -32.7% (active) in the experiment with SK-MEL-5 melanoma. Further, the growth in the experiment on UACC-62 melanoma was 52.4%; with LOX IMVI melanoma, 85.3%; with SK-MEL-28 melanoma, 87.8%; with SK-MEL-2 melanoma, 88.4%; in the experiment on EKVX NSCLC it was 53.6%; with SN12C renal, 90.4%. The growth was 70.9% in the experiment on UO-31 renal; 86.5% in the experiment with TK-10 renal; 93.2% in the experiment with ACHN renal; 49.1% with CAKI-1 renal; 77% in the experiment on A498 renal; 28.2% with CCRF-CEM leukemia. Also, the growth with MOLT-4 leukemia was 14.6%.
For the molecule `COC(=O)Nc1ccc(-c2nc(-c3cccc(O)c3)c(-c3ccnc(Br)c3)[nH]2)cc1`, the growth was 51% in the experiment on HCT-15 colon; 73.7% with HT29 colon; 56.2% in the experiment with SNB-19 CNS; 47% in the experiment with U251 CNS; 23.7% in the experiment on PC-3 prostate; 61.2% in the experiment on SK-MEL-5 melanoma. Further, the growth in the experiment on UACC-62 melanoma was 23.7%; in the experiment with LOX IMVI melanoma it was 38%; with SK-MEL-28 melanoma, 58.7%; with SK-MEL-2 melanoma it was 77.8%; with EKVX NSCLC, 68.5%; in the experiment with SN12C renal, 60.4%. The growth in the experiment with UO-31 renal was 42.9%; in the experiment on TK-10 renal it was 73.5%; with ACHN renal it was 60.4%; with CAKI-1 renal it was 45.6%; in the experiment with A498 renal it was 73.4%; with CCRF-CEM leukemia, 22.8%. Further, the growth in the experiment on MOLT-4 leukemia is 21.5%.
For `CCCC(=O)NC(c1cccnc1)c1ccc2c(C)ccnc2c1O` (configuration not stated), the growth was 26.9% in the experiment with HCT-15 colon; 20.3% in the experiment on HT29 colon; 37.8% in the experiment on SNB-19 CNS; 26.7% in the experiment with U251 CNS; 36.4% with PC-3 prostate; 4.06% (active) with SK-MEL-5 melanoma. For the same molecule, the growth in the experiment on UACC-62 melanoma is -7.84% (active); in the experiment on LOX IMVI melanoma it was 9.72% (active); in the experiment on SK-MEL-28 melanoma, 30.4%; in the experiment with SK-MEL-2 melanoma, 42.5%; in the experiment on EKVX NSCLC, 15.1%; in the experiment with SN12C renal, 29.1%. Further, the growth with UO-31 renal was 11.8%; in the experiment with TK-10 renal, 33.3%; in the experiment with ACHN renal it was 13.8%; in the experiment with CAKI-1 renal, 19.2%; in the experiment with A498 renal, 37.8%; in the experiment on CCRF-CEM leukemia it was 4.51% (active). Besides, the growth in the experiment with MOLT-4 leukemia was 13.9%.
Consider `Oc1ccc(CSc2nnc(-c3ccc(Br)cc3)n2-c2ccccc2)c2cccnc12`, for which the growth in the experiment with HCT-15 colon is 15.7%; with HT29 colon, 89.6%; with SNB-19 CNS, 17.8%; in the experiment on U251 CNS, 7.75% (active); in the experiment on PC-3 prostate it was 29.5%; in the experiment on SK-MEL-5 melanoma, 12%. Also, the growth was 0.404% (active) in the experiment on UACC-62 melanoma; 36.2% in the experiment with LOX IMVI melanoma; 40.9% with SK-MEL-28 melanoma; 39.4% in the experiment with SK-MEL-2 melanoma; 43.1% in the experiment with EKVX NSCLC; 35% with SN12C renal. In addition, the growth was 8.19% (active) in the experiment on UO-31 renal; 36.5% in the experiment with TK-10 renal; 27% in the experiment with ACHN renal; 36.7% in the experiment on CAKI-1 renal; 63.8% in the experiment with A498 renal; 22.9% with CCRF-CEM leukemia. Besides, the growth with MOLT-4 leukemia is 32.3%.
Take `Oc1ccc(CSc2nnc(-c3cnccn3)n2-c2ccccc2)c2cccnc12`: the growth is 19.3% in the experiment with HCT-15 colon; 79.5% with HT29 colon; 19.7% in the experiment with SNB-19 CNS; 20.4% with U251 CNS; 30% in the experiment with PC-3 prostate; -22.6% (active) in the experiment on SK-MEL-5 melanoma. Moreover, the growth in the experiment on UACC-62 melanoma is 2.61% (active); in the experiment on LOX IMVI melanoma, 15.5%; in the experiment on SK-MEL-28 melanoma, 32.5%; in the experiment with SK-MEL-2 melanoma, 42.6%; in the experiment with EKVX NSCLC, 44%; in the experiment with SN12C renal, 24.5%. Further, the growth in the experiment with UO-31 renal is 10.7%; in the experiment on TK-10 renal it was 37.7%; in the experiment with ACHN renal it was 15.4%; with CAKI-1 renal it was 16.7%; in the experiment on A498 renal, 10.9%; in the experiment with CCRF-CEM leukemia, 16.7%. In addition, in the experiment with MOLT-4 leukemia, the growth was 21.3%.
Take `Cc1ccc(/C=C/CC(=O)Nc2ccc(C(=O)Nc3ccc(F)cc3N)cc2)cn1`: the growth was 79.5% with HCT-15 colon; 36.1% in the experiment with HT29 colon; 73.7% in the experiment on SNB-19 CNS; 61.1% in the experiment with U251 CNS; 53% with PC-3 prostate; 69.3% in the experiment with SK-MEL-5 melanoma. Besides, the growth in the experiment with UACC-62 melanoma was 51.3%; with LOX IMVI melanoma it was 49.3%; in the experiment on SK-MEL-28 melanoma, 55.6%; in the experiment on SK-MEL-2 melanoma, 60.7%; in the experiment with EKVX NSCLC, 63.4%; in the experiment on SN12C renal, 73.5%. Besides, the growth in the experiment on UO-31 renal was 58.9%; with TK-10 renal, 34.9%; in the experiment on ACHN renal it was 80.8%; with CAKI-1 renal it was 57.2%; with A498 renal it was 38.9%; in the experiment with CCRF-CEM leukemia, 23.3%. Moreover, the growth in the experiment with MOLT-4 leukemia is 45.1%.
